Test results: PubChem BioAssay AID686979 (National Center for Advancing Translational Sciences (NCATS), 2013)
Out of some 420,000 compounds screened, about 50,000 (12%) were called active. Where a call stands in place of a potency, no number is given. Inconclusive results (about 26%) are left out. Calls follow the shape of the dose curve; as a rule, active = well fitted inhibition curve with a large enough effect; inconclusive = small, poorly fitted or top-dose-only effect; inactive = flat fitted curve, though single readings scatter. The full list was thinned out, with actives kept by preference.

Assay: qHTS for Inhibitors of human tyrosyl-DNA phosphodiesterase 1 (TDP1): qHTS in cells in presence of CPT; also: nearly all actives have a fitted effect of over 55% in size
Details: chicken DT40 Tdp1-/-;hTDP1 cells + 20 nM CPT, ATP luminescence, 48 h; series mostly up to 46.2 µM
Summary of the method: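 Cell growth measured by CellTiter-Glo luminescence after a minimum 48 h, 37 C compound exposure with 20 nM CPT in Tdp1-knockout DT40 cells stably expressing hTDP1, seeded 400/well; qHTS titration format.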
Potency is read from the fitted curve at half-maximal effect.

Row | Compound | Potency
1 | Cc1cccc(C)c1NC(=O)CNC(=O)c1ccc2c(c1)OCCO2 | inactive
2 | C=CCNC(=O)c1ccc2c3n(nc2c1)-c1ccc(C)cc1CO3 | 20.6 µM (active)
3 | Cc1csc2nc(COC(=O)c3ccc(NC(=O)COc4ccccc4F)cc3)cc(=O)n12 | 18.4 µM (active)
4 | COc1ccc(CC(=O)N/N=C(\C)c2ccccn2)cc1 | 3.66 µM (active)
5 | CC(=O)c1ccc(NC(=O)COc2ccccc2-c2nc(-c3ccccc3)no2)cc1 | inactive
6 | O=C(Nc1ccccc1Br)c1cc(CN2CCCC2)on1 | inactive
7 | CCCn1c(N)c(C(=O)CSc2nnc(Cc3cccs3)n2C2CC2)c(=O)[nH]c1=O | inactive
8 | Cc1ccc(F)c(NC(=O)CCOc2ccccc2C)c1 | inactive
9 | CC(C)(C)C(=O)Nc1ccc(-c2cn3cccnc3n2)cc1 | inactive
10 | CN(C(=O)CCNC(=O)Cn1ccc2ccccc2c1=O)c1ccc(Br)cc1 | inactive
11 | Cc1ccc(C2SCC(=O)N2c2ccccc2)cc1 (stereo unspecified) | inactive
12 | Cc1nn(-c2ccccc2)c(C)c1/C=C/C(=O)OC(C)C(N)=O (stereo unspecified) | inactive
13 | COc1cc2ccccc2cc1C(=O)Nc1ccncc1 | inactive
14 | CCCN(CCC)c1ccc(C(O)c2nnc(-c3ccccc3)o2)cc1 (stereo unspecified) | inactive
15 | CC(C)Nc1nnc(SCC(=O)c2c[nH]c3ccccc23)s1 | inactive
16 | O=C(NCC(c1ccc(Cl)cc1)N1CCOCC1)c1ccccc1F (stereo unspecified) | 16.4 µM (active)
17 | CCc1ccc(NC(=O)C2CCCN2S(=O)(=O)c2ccc3nc(-c4ccccc4)[nH]c3c2)cc1 (stereo unspecified) | 23.1 µM (active)
18 | CCOC(=O)Nc1ccc2c(c1)N(C(=O)CCN1CCN(CCO)CC1)c1ccccc1CC2 | inactive
19 | CN(c1ccccc1)S(=O)(=O)c1ccc(Cl)c(C(=O)NCCc2c[nH]c3ccccc23)c1 | 14.6 µM (active)
20 | COc1ccc(C(=O)OCC(=O)c2ccc(C)c(S(=O)(=O)N3CCOCC3)c2)cc1OC | 18.4 µM (active)
21 | CCOC(=O)c1cnn2c(SC)ncnc12 | inactive
22 | CCN(CC(=O)N1CCCC1)S(=O)(=O)c1ccc(F)cc1 | inactive

Row | Compound | Potency
23 | COc1ccc(N)cc1NC(=O)CN1CCOCC1 | inactive
24 | O=C1NC[C@H](CCCCN2C[C@H](Cc3ccc(O)cc3)N(CC3CCCCC3)C(=O)C2=O)N(CCc2ccccc2)C1=O | inactive
25 | COc1ccc2oc(C)c(NC(C)=O)c2c1 | inactive
26 | CCN(CC)S(=O)(=O)c1ccc(N2CCOCC2)c(C(=O)O)c1 | inactive
27 | CCn1ncc(CNC(=O)C2(C)CC2(Br)Br)c1C (stereo unspecified) | inactive
28 | COc1ccc(-n2c(C)nc3c(cnn3-c3ccc(F)cc3)c2=O)cc1 | 23.1 µM (active)
29 | Cc1ccccc1N1C(=O)C2ON(c3ccccc3)C(c3ccncc3)C2C1=O (stereo unspecified) | inactive
30 | CCCCn1c(N)c(N2CCOCC2)c(=O)n(CC(=O)NCCc2ccccc2)c1=O | inactive
31 | COc1ccccc1C(C)NC(=O)Cc1ccsc1 (stereo unspecified) | inactive
32 | CC(C)c1ccc(S(=O)(=O)N2CCN(C(=O)c3ccc(N4CCCC4)c([N+](=O)[O-])c3)CC2)cc1 | 16.4 µM (active)
33 | CCC(C)c1ccc(NC(=S)N2CCCC2)cc1 (stereo unspecified) | 13 µM (active)
34 | Cc1cc(NC(=O)[C@H](C)NC(=O)c2ccco2)ccc1Br | inactive
35 | CCSc1nc2sc3c(c2c(=O)[nH]1)CC(C)(C)OC3 | inactive
36 | CCS(=O)(=O)N1CCC(C(=O)N2CCN(c3ccccc3)CC2)CC1 | inactive
37 | COc1ccc(Cn2c(=S)[nH]c3cc(C(=O)NCCCN4CCOCC4)ccc3c2=O)cc1 | inactive
38 | CC(C)Oc1ccc(C(=O)NC(C)(C)CO)cc1 | inactive
39 | Cc1ccc(-c2nn3c(=O)cc(CN4CCN(S(=O)(=O)c5ccc(Cl)cc5)CC4)nc3s2)cc1 | inactive
40 | COc1ccc(NC(=O)COC(=O)Cn2c(C)nc3ccccc32)cc1OC | inactive
41 | COc1ccc(OC(C)C(=O)Nc2cccnc2)cc1 (stereo unspecified) | inactive
42 | Cc1ccc2c(c1)C1CN(C)CCC1N2C(=O)c1ccccc1NS(=O)(=O)c1ccc(F)cc1C (stereo unspecified) | inactive
43 | Cc1cc(C)cc(OCC(=O)NNC(=O)CCN2C(=O)c3ccccc3C2=O)c1 | inactive
44 | CN(C)C(=O)c1cccc(-c2cnc3sc(NCc4ccc5c(c4)OCO5)nn23)c1 | 16.4 µM (active)

Row | Compound | Potency
45 | CSc1ccc(/C=N/NC(=O)c2cccc(Cl)c2)cc1 | inactive
46 | Clc1cc(NC2CCCCC2)ncn1 | inactive
47 | O=C1NCC(Nc2ccccc2)C(=O)N1 (stereo unspecified) | inactive
48 | O=C(/C=C/c1ccccc1[N+](=O)[O-])OC1CCCCC1=O (stereo unspecified) | inactive
49 | COc1cccc(-c2cc3nc(NCc4ccccc4OC)n(C)c(=O)c3s2)c1 | 13 µM (active)
50 | C=CCOc1cccc(CNCc2cccnc2)c1 | inactive
51 | Cc1nnc(SCc2nc3ccccc3nc2C)s1 | inactive
52 | c1ccc(C[C@H]2CNCCN2CCC23CC4CC(CC(C4)C2)C3)cc1 | 10.3 µM (active)
53 | CC(C)Oc1ccc(S(=O)(=O)N2CCOCC2)cc1NC(=O)C1CCCC1 | inactive
54 | CC(Oc1ccccc1)C(=O)Nc1c2c(nn1-c1ccccc1)CS(=O)C2 (stereo unspecified) | inactive
55 | CN1CCCN(C(=O)C2CCCCC2)CC1 | inactive
56 | O=C(c1ccc(NS(=O)(=O)c2ccc3[nH]c(=O)[nH]c3c2)cc1)N1CCCCC1 | inactive
57 | N#Cc1c(N)sc2c1CCN(C(=O)OCc1ccccc1)C2 | inactive
58 | Cc1ccc(N(CCC(=O)O)S(=O)(=O)c2cccc(C(F)(F)F)c2)cc1 | inactive
59 | Fc1ccc(-c2nc(Nc3cccc(Cl)c3)nc3c2COc2ccccc2-3)cc1 | inactive
60 | COc1cccc(N2CC(NC(=O)/C=C\c3ccccc3)CC2=O)c1 (stereo unspecified) | inactive
61 | Cc1ccc(OCc2n[nH]c(=S)n2-c2ccccc2)cc1 | inactive
62 | CC(=O)N1c2ccccc2CC1C(=O)N1CCN(c2ccc(F)cc2)CC1 (stereo unspecified) | inactive
63 | CC(C)(C)c1ccc(C(=O)N2CCC(C(=O)N3CCCCC3)CC2)cc1 | inactive
64 | COc1ccc(-c2nc3ccccc3c(=O)n2CCc2ccc(O)cc2)cc1 | 14.6 µM (active)
65 | O=C(CN1CCN(c2ccc(O)cc2)CC1)Nc1ccc(-c2ccccc2)cc1 | inactive
66 | CCCC/S(C)=N/S(=O)(=O)c1ccc(C)cc1 (stereo unspecified) | inactive
